{"source": "PubChem BioAssay AID2506", "about": "(National Center for Advancing Translational Sciences (NCATS), 2010)", "note": "Where “and” joins values, the source holds several entries; their conditions need not be identical. Equal values may be shown once. A number with no mark means an inactive call. The call rests on the fitted dose curve; in most records, active means well fitted curve in the direction sought with a large enough effect; inactive means no such curve, though single readings can be large or run the other way.", "data": [{"system": "4-diphosphocytidyl-2-C-methyl-D-erythritol kinase IspE (bacterial, species not stated)", "assay": "Confirmatory Assay for Inhibitors of Human Galactokinase (GALK): CDP-Me assay counterscreen for probe SAR", "conditions": "Kinase-Glo ATP luminescence, 1 h", "text": "NIH Molecular Libraries Probe Production Centers Network [MLPCN] NIH Chemical Genomics Center [NCGC] MLPCN Grant: R03 MH085689-01 Assay Submitter (PI): Kent Lai (University of Utah School of Medicine, 50 N Mario Capecchi Drive, Salt Lake City, UT 84132) NCGC Assay Overview The GHMP kinase family is a unique class of important enzymes that plays an essential role in many metabolic processes. It contains more than 170 protein members among which are the galactokinase (GALK) and the CMK enzymes. GALK plays a crucial role in galactose processing and is a potential therapeutic target for Classic Galactosemia (OMIM: 230400). CMK is involved for the non-mevalonate synthesis of isoprenoids precursors and natural products like sterols or ubiquinones which are important to many biological functions. Although the sequence identity between GALK and CMK is low, the three-dimensional structures and active sites are highly similar. Therefore to determine the validity and selectivity of an active compound observed in the GALK qHTS screen (AID: 1868), a bioluminescent counter-screen targeting bacterial CMK was developed. In addition, because the mevalonate independent synthesis of isoprenoids are more prevalent in opportunistic pathogens such as bacteria, CMK is a potential novel therapeutic target where selective inhibitors could be used to determine potential antibacterial effects. The CMK (provided by Kent Lai) was assayed using ATP and 4-diphosphocytidyl-2-C-methyl-D-erythritol (CDP-ME; Echelon, cat# I-M052) as substrates. Promega Kinase-Glo Plus (cat# V3774) technology was used to detect the residual ATP following kinetic reaction. Briefly, the Kinase-Glo Plus contains Ultra-Glo [5] luciferase and D-luciferin which generates a bioluminescence signal from the remaining ATP.\nNCGC Assay Protocol Summary: Three uL/well of substrate solution (15 uM ATP, 30 uM CDP-ME, 20 mM HEPES pH8.0, 5 mM MgCl2, 40 mM KCl, 1 mM DTT, 0.01% BSA final concentration) was dispensed into 1536-well, assay plates (Greiner, solid white medium-binding plates) with Aurora Discovery BioRAPTR Flying Reagent Dispenser (FRD; Beckton-Dickenson). Compound and control solutions (23 nL) were transferred to the assay plate using the Kalypsys 1536-pin tool. One uL/well enzyme solution (0.25 ug/mL CDP-Me kinase, 20 mM HEPES pH8.0, 5 mM MgCl2, 40 mM KCl, 1 mM DTT, 0.01% BSA final concentration) was then added using the FRD yielding a total kinase reaction volume of 4 uL/ well. After 1 hour of room temperature incubation, 4 uL Kinase-Glo Plus reagent was added for a final assay volume of 8 uL/well. After 1 min, luminescence was detected with the ViewLux plate reader (Perkin Elmer, Waltham, MA) using a 1 sec exposure time and 2x binning settings.", "values": [{"smiles": "O=C1CCCC2=C1C(c1ccc(Cl)cc1)N=C(Nc1nc3ccccc3o1)N2", "note": "(stereo not drawn)", "max response": "0.739%"}, {"smiles": "O=C1CC(c2ccccc2)CC2=C1C1(CCCCC1)N=C(Nc1nc3ccccc3o1)N2", "note": "(stereo not drawn)", "max response": "5.2%"}, {"smiles": "Cc1ccc2nc(NC3=NC4(CCCC4)C4=C(CCCC4=O)N3)oc2c1", "max response": "7.12%"}, {"smiles": "COc1ccccc1C1N=C(Nc2nc3ccccc3o2)NC2=C1C(=O)CC(C)(C)C2", "note": "(stereo not drawn)", "max response": "1.66%"}, {"smiles": "O=C1CC(c2ccccc2)CC2=C1C1(CCCC1)N=C(Nc1nc3ccccc3o1)N2", "note": "(stereo not drawn)", "max response": "3.59%"}, {"smiles": "O=C1CCCC2=C1C1(CCC1)N=C(Nc1nc3ccccc3o1)N2", "max response": "4.72%"}, {"smiles": "O=C1CCCC2=C1C1(CCOCC1)N=C(Nc1nc3ccccc3o1)N2", "max response": "4.63%"}, {"smiles": "O=C1CCCC2=C1C1(CCSCC1)N=C(Nc1nc3ccccc3o1)N2", "max response": "-0.443%"}, {"smiles": "O=C1CCCC2=C1C1(CCCC1)N=C(Nc1nc3cc(Br)ccc3o1)N2", "max response": "5.8%"}, {"smiles": "O=C1CCCC2=C1C1(CCCC1)N=C(Nc1nc3cc(Cl)ccc3o1)N2", "max response": "3.11%"}, {"smiles": "CC1(C)CC(=O)C2=C(C1)NC(Nc1nc3ccccc3o1)=NC2c1cccc(F)c1", "note": "(stereo not drawn)", "max response": "2.59%"}, {"smiles": "O=C1CCC2=C1C(c1ccccc1Cl)N=C(Nc1nc3ccccc3o1)N2", "note": "(stereo not drawn)", "max response": "-0.401%"}, {"smiles": "COc1ccc(C2N=C(Nc3nc4ccccc4o3)NC3=C2C(=O)CC(C)(C)C3)cc1", "note": "(stereo not drawn)", "max response": "1.84%"}, {"smiles": "CC1(C)CC(=O)C2=C(C1)NC(Nc1nc3ccccc3o1)=NC2c1ccccc1", "note": "(stereo not drawn)", "max response": "1.82%"}, {"smiles": "COc1cccc(C2N=C(Nc3nc4ccccc4o3)NC3=C2C(=O)CC(C)(C)C3)c1", "note": "(stereo not drawn)", "max response": "0.986%"}, {"smiles": "Cn1c(NC2=NC3(CCCC3)C3=C(CCCC3=O)N2)nc2ccccc21", "max response": "5.48%"}, {"smiles": "O=C1CCCC2=C1C1(CCCC1)N=C(Nc1nc3ccccc3n1Cc1ccccc1)N2", "max response": "4.95%"}, {"smiles": "O=C1CCCC2=C1C1(CCCC1)N=C(Nc1nc3ccccc3o1)N2", "max response": "4.68% and -2.85%"}, {"smiles": "CC1(C)CC(=O)C2=C(C1)NC(Nc1nc3ccccc3o1)=NC2c1cccc(Cl)c1", "note": "(stereo not drawn)", "max response": "2.44%"}, {"smiles": "O=C1CCCC2=C1C1(CCS(=O)(=O)C1)N=C(Nc1nc3ccccc3o1)N2", "note": "(stereo not drawn)", "max response": "-0.863%"}, {"smiles": "CC1(C)CC(=O)C2=C(C1)NC(Nc1nc3ccccc3o1)=NC21CCCC1", "max response": "-5.27%"}, {"smiles": "O=C1CCCC2=C1C1(CCCC1)N=C(Nc1nc3cc(-c4ccccc4)ccc3o1)N2", "max response": "-2.69%"}, {"smiles": "O=C1CCCC2=C1[C@@]1(CCC(c3ccccc3)C1)N=C(Nc1nc3ccccc3o1)N2", "note": "(stereo partly drawn)", "max response": "3.98%"}, {"smiles": "O=C1CCC2=C1C1(CCCC1)N=C(Nc1nc3ccccc3o1)N2", "max response": "2.86%"}, {"smiles": "CC1(C)N=C(Nc2nc3ccccc3o2)NC2=C1C(=O)CCC2", "max response": "3.59%"}, {"smiles": "CC1(C)CC(=O)C2=C(C1)NC(Nc1nc3ccccc3o1)=NC2c1ccccc1Cl", "note": "(stereo not drawn)", "max response": "1.88%"}, {"smiles": "CC1(C)CC(=O)C2=C(C1)NC(Nc1nc3ccccc3o1)=NC2c1cccc(O)c1", "note": "(stereo not drawn)", "max response": "1.58%"}, {"smiles": "O=C1CCCC2=C1C1(CCCCC1)N=C(Nc1nc3ccccc3o1)N2", "max response": "-0.522%"}, {"smiles": "O=C1CCCC2=C1C(c1ccccc1Cl)N=C(Nc1nc3ccccc3o1)N2", "note": "(stereo not drawn)", "max response": "-2.1%"}, {"smiles": "O=C1CCCC2=C1C1(CCCC1)N=C(Nc1nc3cc4ccccc4cc3o1)N2", "max response": "5.94%"}, {"smiles": "O=C1CCCC2=C1C1(CCCOC1)N=C(Nc1nc3ccccc3o1)N2", "note": "(stereo not drawn)", "max response": "3.35%"}, {"smiles": "Cc1ccc2oc(NC3=NC4(CCCC4)C4=C(CCCC4=O)N3)nc2c1", "max response": "5.2%"}, {"smiles": "CC1(C)CC(=O)C2=C(C1)NC(Nc1nc3ccccc3o1)=NC2c1cccnc1", "note": "(stereo not drawn)", "max response": "1.01%"}, {"smiles": "O=C1CCCC2=C1C1(CCSC1)N=C(Nc1nc3ccccc3o1)N2", "note": "(stereo not drawn)", "max response": "-0.317%"}, {"smiles": "Cc1nc(Nc2nc3ccccc3o2)nc2c1C(=O)CC(C)(C)C2", "max response": "-1.17%"}, {"smiles": "CC1CCC2(C1)N=C(Nc1nc3ccccc3o1)NC1=C2C(=O)CCC1", "note": "(stereo not drawn)", "max response": "2.87%"}, {"smiles": "Cc1ccc(C2N=C(Nc3nc4ccccc4o3)NC3=C2C(=O)CC(C)(C)C3)cc1", "note": "(stereo not drawn)", "max response": "2.37%"}, {"smiles": "CCC1CCC2(C1)N=C(Nc1nc3ccccc3o1)NC1=C2C(=O)CCC1", "note": "(stereo not drawn)", "max response": "0.524% [middle of 5 runs]"}]}]}
